Of roughly 8,800 targets only a part is listed; those with a hit were picked by preference. About 0.5% of all pairs of compound and target were hits.
Experiments:
Experiment in all cases: log2 fold change, soluble protein after heating vs DMSO (PISA); higher = thermal stabilisation; K562 lysate, 10 uM; active = over 0.2 and 3.5 SD of the protein, either way, in both replicates (recomputed)
[1] = compound: C#Cc1cccc(Nc2ncnc3cc(OCCOC)c(OCCOC)cc23)c1 [erlotinib]
Outline: (§1)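 Pellets of K562 cells were dounce-homogenised in PBS pH 7.4 with 1 mM MgCl2, and the crude extract was held at 1 mg/mL protein for a 30 min treatment with 10 μM compound. Aliquots were heated for 3 min over 48°C-58°C and pooled before NP-40 was added to 0.5% at 4°C. The supernatant from 21,000xg for 90 min was quantified by TMTpro 16plex LC-MS/MS with channel sums equalised. Values are reported from duplicates as log-two fold change in thermal stability relative to solvent controls.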

[2] = compound: C/C(=N\NC(=O)C1=CC(=CC=C1)S(=O)(=O)N2CCOCC2)/C3=C(C=CC(=C3)Cl)O
Outline: as §1

[3] = compound: C1=CC(=CC=C1C2=NC3=C(N2)C=C(C=C3)C(=O)N)OC4=CC=C(C=C4)Cl
Outline: as §1

[4] = compound: C1=CC2=C(C=CC(=C2)/C=C\3/C(=O)NC(=NCC4=CC=CS4)S3)N=C1
Outline: as §1

[5] = compound: C1=CC2=NC=CN=C2C=C1/C=C/3\C(=O)NC(=O)S3
Outline: as §1

[6] = compound: C1=CC=C(C=C1)C2=NC(=C(N2)C3=CC=NC=C3)C4=CC(=C(C=C4)Cl)O
Outline: as §1

[7] = compound: C1=CC=C2C(=C1)C3=NNC4=CC=CC(=C43)C2=O
Outline: as §1

[8] = compound: C1CCN(C1)C(=O)NC2=CC=CC(=C2)NC3=NC=C(C(=N3)NCCC4=CN=CN4)Br
Outline: as §1

[9] = compound: C1CN(CCC1(CC2=CC=C(C=C2)Cl)N)C3=NC=NC4=C3C=CN4
Outline: as §1

[10] = compound: C1COCCN1CCN2C3=CC=CC=C3N=C2NC(=O)C4=CC(=CC=C4)[N+](=O)[O-] [IRAK-1-4 Inhibitor I]
Outline: as §1

Sequence of UniProt Q13148 (Q13148 whole entry, looked up): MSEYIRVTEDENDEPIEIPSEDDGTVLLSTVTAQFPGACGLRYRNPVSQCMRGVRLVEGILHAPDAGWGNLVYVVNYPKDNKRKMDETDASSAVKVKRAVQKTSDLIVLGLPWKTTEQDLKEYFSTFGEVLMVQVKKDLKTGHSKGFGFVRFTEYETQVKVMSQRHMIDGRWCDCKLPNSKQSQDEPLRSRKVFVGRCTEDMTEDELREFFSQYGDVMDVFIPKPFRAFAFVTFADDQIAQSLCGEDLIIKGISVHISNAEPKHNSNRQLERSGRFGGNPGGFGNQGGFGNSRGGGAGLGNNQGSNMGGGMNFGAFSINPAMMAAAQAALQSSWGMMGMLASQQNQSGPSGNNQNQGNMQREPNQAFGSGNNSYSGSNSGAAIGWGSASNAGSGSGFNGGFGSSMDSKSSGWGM
Sequence of UniProt Q9H4L7 (Q9H4L7 whole entry, looked up): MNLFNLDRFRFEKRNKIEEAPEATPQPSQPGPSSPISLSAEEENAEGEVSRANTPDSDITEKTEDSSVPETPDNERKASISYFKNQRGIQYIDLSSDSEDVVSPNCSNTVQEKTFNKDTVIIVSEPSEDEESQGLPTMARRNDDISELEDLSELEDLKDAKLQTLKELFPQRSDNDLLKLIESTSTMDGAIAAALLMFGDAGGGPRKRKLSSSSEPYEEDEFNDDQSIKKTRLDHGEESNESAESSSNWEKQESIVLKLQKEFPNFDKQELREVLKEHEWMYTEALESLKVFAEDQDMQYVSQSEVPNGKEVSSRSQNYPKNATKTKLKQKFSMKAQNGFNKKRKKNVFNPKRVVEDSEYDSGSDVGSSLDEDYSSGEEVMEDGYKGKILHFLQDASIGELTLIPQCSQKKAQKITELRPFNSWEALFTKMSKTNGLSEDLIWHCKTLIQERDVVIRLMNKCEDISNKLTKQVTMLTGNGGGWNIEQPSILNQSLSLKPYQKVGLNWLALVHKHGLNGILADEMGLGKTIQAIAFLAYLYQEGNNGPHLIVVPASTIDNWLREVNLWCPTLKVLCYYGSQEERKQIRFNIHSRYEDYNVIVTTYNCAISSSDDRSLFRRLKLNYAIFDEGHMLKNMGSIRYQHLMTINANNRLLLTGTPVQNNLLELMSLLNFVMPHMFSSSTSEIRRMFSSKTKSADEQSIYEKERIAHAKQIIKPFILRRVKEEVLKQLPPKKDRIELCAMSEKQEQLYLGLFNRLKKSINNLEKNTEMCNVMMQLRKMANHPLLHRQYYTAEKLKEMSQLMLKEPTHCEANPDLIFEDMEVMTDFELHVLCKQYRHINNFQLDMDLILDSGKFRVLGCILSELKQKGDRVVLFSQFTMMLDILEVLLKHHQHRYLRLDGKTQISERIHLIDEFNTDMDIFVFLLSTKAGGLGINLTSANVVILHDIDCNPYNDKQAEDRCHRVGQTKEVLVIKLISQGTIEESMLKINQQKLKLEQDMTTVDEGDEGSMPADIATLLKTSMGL
Sequence of UniProt Q9UNE7 (Q9UNE7 whole entry, looked up): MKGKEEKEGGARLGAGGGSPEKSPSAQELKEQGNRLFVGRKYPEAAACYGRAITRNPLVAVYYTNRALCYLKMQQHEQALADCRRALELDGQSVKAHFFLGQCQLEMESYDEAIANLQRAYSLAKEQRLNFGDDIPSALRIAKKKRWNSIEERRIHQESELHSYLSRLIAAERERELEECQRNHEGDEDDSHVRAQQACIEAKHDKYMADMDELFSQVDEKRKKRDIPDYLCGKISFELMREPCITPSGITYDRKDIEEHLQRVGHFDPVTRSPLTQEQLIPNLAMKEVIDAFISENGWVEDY
Sequence of UniProt Q96R06 (Q96R06 whole entry, looked up): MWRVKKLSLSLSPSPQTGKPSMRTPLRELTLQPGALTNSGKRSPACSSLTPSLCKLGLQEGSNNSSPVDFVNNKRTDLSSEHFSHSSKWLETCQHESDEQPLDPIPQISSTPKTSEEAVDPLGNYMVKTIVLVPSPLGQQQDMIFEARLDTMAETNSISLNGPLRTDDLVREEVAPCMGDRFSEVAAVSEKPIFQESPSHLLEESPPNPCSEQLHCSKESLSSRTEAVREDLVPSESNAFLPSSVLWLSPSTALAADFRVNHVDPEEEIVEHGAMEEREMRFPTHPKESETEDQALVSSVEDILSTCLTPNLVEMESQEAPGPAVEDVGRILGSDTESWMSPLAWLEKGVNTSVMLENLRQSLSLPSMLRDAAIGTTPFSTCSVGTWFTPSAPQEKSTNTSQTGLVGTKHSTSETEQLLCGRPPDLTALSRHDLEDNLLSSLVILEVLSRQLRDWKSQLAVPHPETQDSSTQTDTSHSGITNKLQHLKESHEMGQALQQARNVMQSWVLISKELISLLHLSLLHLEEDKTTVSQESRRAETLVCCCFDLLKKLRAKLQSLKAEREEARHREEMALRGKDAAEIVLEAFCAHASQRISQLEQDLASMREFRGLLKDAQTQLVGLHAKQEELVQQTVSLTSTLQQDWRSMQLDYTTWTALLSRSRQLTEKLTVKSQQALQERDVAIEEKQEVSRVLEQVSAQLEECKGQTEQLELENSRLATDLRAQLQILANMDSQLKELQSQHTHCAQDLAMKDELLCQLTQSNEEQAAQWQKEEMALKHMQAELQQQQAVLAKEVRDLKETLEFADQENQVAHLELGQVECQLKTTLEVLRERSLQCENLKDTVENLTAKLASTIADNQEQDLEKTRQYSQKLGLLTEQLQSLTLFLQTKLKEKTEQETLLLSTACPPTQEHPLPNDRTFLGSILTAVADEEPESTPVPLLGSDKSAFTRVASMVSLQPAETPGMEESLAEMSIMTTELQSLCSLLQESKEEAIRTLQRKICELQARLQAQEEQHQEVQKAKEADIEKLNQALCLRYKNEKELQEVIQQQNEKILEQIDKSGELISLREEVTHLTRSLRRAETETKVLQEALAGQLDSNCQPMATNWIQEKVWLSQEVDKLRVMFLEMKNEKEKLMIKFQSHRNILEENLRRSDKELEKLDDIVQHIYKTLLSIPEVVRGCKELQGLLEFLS
Sequence of UniProt Q9UPR3 (Q9UPR3 whole entry, looked up): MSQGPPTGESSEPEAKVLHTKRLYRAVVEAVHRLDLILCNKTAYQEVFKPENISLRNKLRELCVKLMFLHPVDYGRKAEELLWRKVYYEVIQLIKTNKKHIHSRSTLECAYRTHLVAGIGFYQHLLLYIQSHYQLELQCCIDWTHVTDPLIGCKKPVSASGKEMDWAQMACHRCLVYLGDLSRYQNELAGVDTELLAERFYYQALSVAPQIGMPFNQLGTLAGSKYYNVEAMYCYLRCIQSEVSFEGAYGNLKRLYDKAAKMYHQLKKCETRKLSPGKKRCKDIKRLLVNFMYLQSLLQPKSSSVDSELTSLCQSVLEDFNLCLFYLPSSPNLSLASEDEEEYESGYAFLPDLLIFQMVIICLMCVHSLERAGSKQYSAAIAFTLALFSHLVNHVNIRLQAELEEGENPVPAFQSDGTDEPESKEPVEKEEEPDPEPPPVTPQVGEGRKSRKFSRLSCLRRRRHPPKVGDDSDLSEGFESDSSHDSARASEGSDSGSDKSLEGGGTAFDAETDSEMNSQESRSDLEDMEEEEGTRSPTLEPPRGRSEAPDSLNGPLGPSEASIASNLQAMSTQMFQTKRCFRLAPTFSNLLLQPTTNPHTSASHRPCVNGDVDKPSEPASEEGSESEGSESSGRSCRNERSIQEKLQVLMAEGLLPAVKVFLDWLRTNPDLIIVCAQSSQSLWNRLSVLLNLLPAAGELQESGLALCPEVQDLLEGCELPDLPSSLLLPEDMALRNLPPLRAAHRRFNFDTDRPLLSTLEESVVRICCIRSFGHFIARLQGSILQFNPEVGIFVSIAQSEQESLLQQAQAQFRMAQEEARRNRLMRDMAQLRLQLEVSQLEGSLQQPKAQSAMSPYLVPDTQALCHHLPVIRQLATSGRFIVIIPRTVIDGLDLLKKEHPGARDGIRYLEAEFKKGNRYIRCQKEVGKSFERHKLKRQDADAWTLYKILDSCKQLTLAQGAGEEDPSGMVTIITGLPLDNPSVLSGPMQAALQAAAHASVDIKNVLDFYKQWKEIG
Sequence of UniProt Q96SB8 (Q96SB8 whole entry, looked up): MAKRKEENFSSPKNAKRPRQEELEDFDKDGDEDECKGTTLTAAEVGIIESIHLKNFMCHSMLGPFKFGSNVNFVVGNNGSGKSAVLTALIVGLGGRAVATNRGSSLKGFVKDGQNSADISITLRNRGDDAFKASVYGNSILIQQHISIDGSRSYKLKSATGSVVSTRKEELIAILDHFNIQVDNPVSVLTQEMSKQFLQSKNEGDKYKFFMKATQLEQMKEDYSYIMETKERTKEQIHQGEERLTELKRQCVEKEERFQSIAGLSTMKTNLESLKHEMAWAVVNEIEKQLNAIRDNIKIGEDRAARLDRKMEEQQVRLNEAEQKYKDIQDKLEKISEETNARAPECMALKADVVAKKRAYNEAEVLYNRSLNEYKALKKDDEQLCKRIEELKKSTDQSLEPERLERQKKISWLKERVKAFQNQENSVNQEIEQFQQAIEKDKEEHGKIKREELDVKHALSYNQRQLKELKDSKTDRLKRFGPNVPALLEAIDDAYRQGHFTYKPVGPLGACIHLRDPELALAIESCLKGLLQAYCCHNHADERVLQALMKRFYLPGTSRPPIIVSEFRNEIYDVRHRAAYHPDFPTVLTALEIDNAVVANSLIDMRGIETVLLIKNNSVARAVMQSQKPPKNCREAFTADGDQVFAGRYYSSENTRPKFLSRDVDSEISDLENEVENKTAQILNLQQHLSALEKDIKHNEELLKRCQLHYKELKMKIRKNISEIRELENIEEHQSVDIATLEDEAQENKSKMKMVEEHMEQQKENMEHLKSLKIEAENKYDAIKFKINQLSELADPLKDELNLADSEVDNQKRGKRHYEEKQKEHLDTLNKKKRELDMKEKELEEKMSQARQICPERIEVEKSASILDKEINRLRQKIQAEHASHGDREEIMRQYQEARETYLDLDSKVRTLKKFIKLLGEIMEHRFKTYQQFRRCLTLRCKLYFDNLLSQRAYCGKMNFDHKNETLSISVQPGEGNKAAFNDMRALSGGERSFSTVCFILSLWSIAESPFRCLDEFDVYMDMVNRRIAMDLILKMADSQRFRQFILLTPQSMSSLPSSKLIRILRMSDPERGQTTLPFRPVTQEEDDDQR

Target | log2 fold change [1] | log2 fold change [2] | log2 fold change [3] | log2 fold change [4] | log2 fold change [5] | log2 fold change [6] | log2 fold change [7] | log2 fold change [8] | log2 fold change [9] | log2 fold change [10]
SLC7A5 (UniProt Q01650) | 0.001 (inactive) | -0.009 (inactive) | -0.029 (inactive) | -0.015 (inactive) | 0.02 (inactive) | 0.007 (inactive) | -0.008 (inactive) | 0.019 (inactive) | -0.006 (inactive) | 0.021 (inactive)
STUB1 (UniProt Q9UNE7) | 0.05 (inactive) | 0.024 (inactive) | -0.034 (inactive) | -0.022 (inactive) | 0.009 (inactive) | 0.003 (inactive) | -0.033 (inactive) | 0.013 (inactive) | 0.006 (inactive) | -0.018 (inactive)
SMYD3 (UniProt Q9H7B4) | 0.094 (inactive) | 0.104 (inactive) | 0.009 (inactive) | -0.036 (inactive) | 0.064 (inactive) | -0.021 (inactive) | -0.036 (inactive) | -0.022 (inactive) | -0.038 (inactive) | 0.001 (inactive)
SRPK1 (UniProt Q96SB4) | 0.015 (inactive) | -0.04 (inactive) | 0.121 (inactive) | 0.016 (inactive) | 0.003 (inactive) | 0.05 (inactive) | 0.017 (inactive) | -0.01 (inactive) | 0.007 (inactive) | 0.019 (inactive)
SLC38A1 (UniProt Q9H2H9) | -0.01 (inactive) | -0.029 (inactive) | 0.056 (inactive) | 0.007 (inactive) | 0.01 (inactive) | 0.039 (inactive) | -0.061 (inactive) | -0.027 (inactive) | 0.026 (inactive) | 0.053 (inactive)
TARBP1 (UniProt Q13395) | 0.134 (inactive) | 0.047 (inactive) | -0.02 (inactive) | 0.051 (inactive) | -0.059 (inactive) | 0.044 (inactive) | -0.048 (inactive) | 0.007 (inactive) | 0.034 (inactive) | 0.084 (inactive)
SMC6 (UniProt Q96SB8) | 0.02 (inactive) | 0.038 (inactive) | -0.03 (inactive) | -0.002 (inactive) | -0.009 (inactive) | 0.019 (inactive) | -0.055 (inactive) | -0.031 (inactive) | 0.03 (inactive) | 0.01 (inactive)
STMN3 (UniProt Q9NZ72) | 0.012 (inactive) | 0.01 (inactive) | -0.003 (inactive) | -0.122 (inactive) | -0.062 (inactive) | -0.026 (inactive) | 0.043 (inactive) | -0.097 (inactive) | 0.091 (inactive) | -0.006 (inactive)
SNAP23 (UniProt O00161) | -0.01 (inactive) | 0.037 (inactive) | -0.025 (inactive) | 0.047 (inactive) | 0.02 (inactive) | 0.039 (inactive) | 0.022 (inactive) | 0.018 (inactive) | 0.03 (inactive) | 0.038 (inactive)
SMC3 (UniProt Q9UQE7) | -0.01 (inactive) | 0.018 (inactive) | -0.004 (inactive) | 0.018 (inactive) | -0.013 (inactive) | 0.002 (inactive) | 0.023 (inactive) | -0.007 (inactive) | -0.016 (inactive) | -0.009 (inactive)
SLC16A1 (UniProt P53985) | -0.007 (inactive) | -0.038 (inactive) | 0.036 (inactive) | 0.029 (inactive) | -0.018 (inactive) | 0.034 (inactive) | 0.034 (inactive) | -0.024 (inactive) | 0.004 (inactive) | 0.032 (inactive)
SPAG5 (UniProt Q96R06) | 0.013 (inactive) | 0.012 (inactive) | -0.054 (inactive) | 0.003 (inactive) | -0.008 (inactive) | 0.014 (inactive) | 0.018 (inactive) | -0.009 (inactive) | -0.011 (inactive) | 0 (inactive)
SND1 (UniProt Q7KZF4) | 0.022 (inactive) | 0.042 (inactive) | -0.009 (inactive) | 0.007 (inactive) | 0.031 (inactive) | 0.017 (inactive) | -0.042 (inactive) | 0.005 (inactive) | -0.005 (inactive) | -0.012 (inactive)
SMC1B isoform 3 (UniProt Q8NDV3) | -0.002 (inactive) | 0.265 (active) | 0.003 (inactive) | -0.04 (inactive) | -0.067 (inactive) | 0.02 (inactive) | -0.032 (inactive) | 0.048 (inactive) | 0.205 (inactive) | 0.043 (inactive)
SLC25A25 isoform 3 (UniProt Q6KCM7) | -0.029 (inactive) | 0.054 (inactive) | -0.038 (inactive) | 0.039 (inactive) | -0.003 (inactive) | -0.027 (inactive) | 0.01 (inactive) | 0.011 (inactive) | -0.026 (inactive) | -0.041 (inactive)
SYK (UniProt P43405) | -0.004 (inactive) | -0.007 (inactive) | 0.017 (inactive) | 0.039 (inactive) | -0.033 (inactive) | 0.021 (inactive) |  | -0.013 (inactive) | -0.038 (inactive) | 0.053 (inactive)
SH3BP2 isoform 4 (UniProt P78314) | -0.037 (inactive) | 0.213 (inactive) | 0.001 (inactive) | 0.044 (inactive) | -0.103 (inactive) | 0.088 (inactive) | -0.073 (inactive) |  |  | 0.03 (inactive)

Target | log2 fold change [1] | log2 fold change [2] | log2 fold change [3] | log2 fold change [4] | log2 fold change [5] | log2 fold change [6] | log2 fold change [7] | log2 fold change [8] | log2 fold change [9] | log2 fold change [10]
SYNE2 isoform 2 (UniProt Q8WXH0) | -0.09 (inactive) | -0.069 (inactive) | -0.023 (inactive) | -0.156 (inactive) | -0.04 (inactive) | -0.015 (inactive) | -0.146 (inactive) | -0.064 (inactive) | 0.037 (inactive) | 0.127 (inactive)
STK3 isoform 2 (UniProt Q13188) | -0.009 (inactive) | -0.1 (inactive) | 0.012 (inactive) | -0.07 (inactive) | -0.001 (inactive) | 0.016 (inactive) | 0.181 (inactive) | 0.157 (inactive) | 0.031 (inactive) | -0.005 (inactive)
SPATS2 (UniProt Q86XZ4) | -0.012 (inactive) | -0.127 (inactive) | -0.042 (inactive) | 0.028 (inactive) | -0.007 (inactive) | 0.017 (inactive) | -0.081 (inactive) | 0.063 (inactive) | 0.043 (inactive) | -0.066 (inactive)
SPATA5 (UniProt Q8NB90) | 0.04 (inactive) | 0.025 (inactive) | -0.006 (inactive) | 0.025 (inactive) | -0.042 (inactive) | 0.042 (inactive) | 0.015 (inactive) | 0.017 (inactive) | 0.017 (inactive) | 0.016 (inactive)
TADA3 (UniProt O75528) | 0.02 (inactive) | -0.046 (inactive) | 0.032 (inactive) | -0.073 (inactive) | -0.04 (inactive) | 0.048 (inactive) | 0.009 (inactive) | -0.058 (inactive) | 0.053 (inactive) | 0.018 (inactive)
SMARCAD1 isoform 2 (UniProt Q9H4L7) | 0 (inactive) | 0.022 (inactive) | -0.039 (inactive) | 0.023 (inactive) | -0.019 (inactive) | 0.041 (inactive) | -0.052 (inactive) | -0.051 (inactive) | 0.003 (inactive) | -0.006 (inactive)
SLC25A44 (UniProt Q96H78) | 0.117 (inactive) | -0.275 (inactive) | 0.055 (inactive) | -0.018 (inactive) | 0.025 (inactive) | -0.064 (inactive) | 0.145 (inactive) | -0.039 (inactive) | 0.037 (inactive) | -0.053 (inactive)
TARDBP (UniProt Q13148) | -0.017 (inactive) | -0.092 (inactive) | 0.018 (inactive) | 0.004 (inactive) | 0.09 (inactive) | -0.133 (inactive) | -0.036 (inactive) | -0.065 (inactive) | 0.032 (inactive) | 0.048 (inactive)
STK38 (UniProt Q15208) | -0.018 (inactive) | -0.029 (inactive) | -0.063 (inactive) | -0.005 (inactive) | 0.038 (inactive) | 0.029 (inactive) | 0.176 (inactive) | -0.002 (inactive) | 0.055 (inactive) | -0.006 (inactive)
SMG5 (UniProt Q9UPR3) | -0.037 (inactive) | -0.038 (inactive) | 0.028 (inactive) | -0.008 (inactive) | -0.012 (inactive) | -0.074 (inactive) | -0.035 (inactive) | -0.004 (inactive) | -0.043 (inactive) | 0.007 (inactive)
TARBP2 (UniProt Q15633) | 0.03 (inactive) | -0.095 (inactive) | -0.066 (inactive) | -0.026 (inactive) | 0.007 (inactive) | 0.027 (inactive) | -0.029 (inactive) | 0.012 (inactive) | -0.002 (inactive) | 0.011 (inactive)
SPC25 (UniProt Q9HBM1) | 0.021 (inactive) | -0.065 (inactive) | -0.006 (inactive) | 0.059 (inactive) | -0.034 (inactive) | 0.021 (inactive) | -0.006 (inactive) | -0.039 (inactive) | 0.018 (inactive) | 0.027 (inactive)
SYPL1 (UniProt Q16563) | 0.026 (inactive) | -0.017 (inactive) | -0.014 (inactive) | 0.016 (inactive) | 0.04 (inactive) | 0.025 (inactive) | 0.002 (inactive) | 0.014 (inactive) | 0.002 (inactive) | 0.032 (inactive)
SRM (UniProt P19623) | -0.006 (inactive) | 0.039 (inactive) | 0.017 (inactive) | -0.001 (inactive) | 0.014 (inactive) | 0.004 (inactive) | -0.003 (inactive) | 0.017 (inactive) | 0.027 (inactive) | 0.007 (inactive)
SPIRE1 (UniProt Q08AE8) | -0.062 (inactive) | 0.054 (inactive) | -0.032 (inactive) | 0.068 (inactive) | -0.067 (inactive) | 0.027 (inactive) | 0.022 (inactive) | 0.013 (inactive) | -0.024 (inactive) | -0.032 (inactive)
TAPT1 (UniProt Q6NXT6) | 0 (inactive) | -0.092 (inactive) | 0.068 (inactive) | -0.038 (inactive) | -0.001 (inactive) | -0.059 (inactive) | -0.039 (inactive) | -0.059 (inactive) | 0.01 (inactive) | 0.002 (inactive)

From the supplement of paper PMC10849652
